Sampled rows, rich in hits. Any-hit rate of the full collection: about 6.7%.
C diff HTS: C. difficile growth inhibitors, primary screen, HTS; Clostridium difficile clinical isolate growth, OD600, 24 h; stronger effect = lower value; growth activity, negative = inhibition, % at 16 µg/mL (by protocol); 0.25% of 86,000 active; AID 1259249, 2017;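 active = mean growth activity at or below -80% and every replicate also at or below -80%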;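 note: 0% = DMSO wells and -100% = levofloxacin 16 µg/mL wells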
Pf Dd2 inh: P. falciparum Dd2 growth inhibitors, primary screen, SYBR Green fluorescence, single dose replicates. activity change, % at 10 µM. 2.3% of 94,000 active. 72 h; stronger effect = lower value; in the data active = activity change below about -80%
T cruzi growth-1: T. cruzi intracellular proliferation inhibitors, primary screen, cell-based, beta-gal Tulahuen parasites, NIH3T3 host, luminescence; 5.9% of 77,000 active; T. cruzi beta-gal in NIH3T3, GalScreen luminescence, 90 h; inhibition, % at 8.34 µM;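 active = mean inhibition above about 93%, with at least 55% of replicates each passing it, limit read from the data, passing the limit was not always enough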
T cruzi growth-2: T. cruzi intracellular proliferation inhibitors, confirmation, cell-based, NIH3T3 host, beta-gal parasite, luminescence, cherry-pick; T. cruzi beta-gal in NIH3T3, GalScreen luminescence, 90 h; inhibition, % at 8.35 µM; 72% of 5,600 active; shares compounds with T cruzi growth-1;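 active = mean replicate inhibition above about 95% and at least 55% of replicates individually reaching it, limit read from the data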
T cruzi growth-3: inhibitors of intracellular T. cruzi replication, confirmation, NIH3T3 host cells, beta-gal parasites, cherry-pick, set 2; T. cruzi beta-gal in NIH3T3, GalScreen luminescence, 90 h; AID 651740, 2012; shares compounds with T cruzi growth-1; inhibition, % at 2.09 µM; 21% of 5,600 active;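 active = mean inhibition above about 95%, with at least 55% of replicates also reaching it, limit read from the data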;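 note: plate controls were neutral control median for no effect and positive control median for full effect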
NIH3T3 tox: cytotoxicity in mouse NIH/3T3 fibroblasts, confirmation, cytotoxicity control for T. cruzi proliferation inhibitor project, cell-based, cherry-pick, single point | 14% of 5,600 active | NIH/3T3 viability, CellTiter-Glo ATP luminescence, 90 h | shares compounds with T cruzi growth-1 | cytotoxicity (signal decrease), % at 8.35 µM;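 active = mean signal decrease across replicates above about 35% based on untreated-well scatter, with enough replicates individually passing, limit read from the data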;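 note: 0% = median of neutral control wells and 100% = median of positive control wells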
NIH3T3 tox 2: NIH/3T3 fibroblast cytotoxicity, confirmation, cytotoxicity control, cell-based, cherry-pick, single point, set 2. shares compounds with T cruzi growth-1. NIH/3T3 viability, CellTiter-Glo ATP luminescence, 90 h. inhibition, % at 24.9 µM. 56% of 5,600 active;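 active = mean loss of cell viability signal at or above a set limit, and enough replicates individually reaching it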;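 note: 0% = median of neutral control wells and 100% = median of positive control wells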
The depositor's hits bear a star; u = inconclusive; x = no result shown.

SMILES | C diff HTS | Pf Dd2 inh | T cruzi growth-1 | T cruzi growth-2 | T cruzi growth-3 | NIH3T3 tox | NIH3T3 tox 2
O=C(NCc1ccc(F)cc1)[C@@H]1[C@@H](CO)[C@@H]2Cn3c(cccc3=O)[C@H]1N2Cc1cccnc1 | -2 | 6 | 100* | 21 | -8 | 17 | -2
O=C(Nc1ccc(F)cc1)N1CCCCN2[C@H](C1)[C@H](c1ccc(-c3ccccc3F)cc1)[C@@H]2CO | 26 | 20 | u | 109* | 51 | 32 | 65*
C[C@@H]1CN([C@H](C)CO)C(=O)c2cc(NS(C)(=O)=O)ccc2O[C@@H](C)CCCCO[C@@H]1CN(C)S(=O)(=O)c1cccs1 | 1 | -3 | -12 | x | x | x | x
COc1ccc(-c2cn(CC[C@@H]3CC[C@@H](NC(=O)Cc4ccccn4)[C@@H](CO)O3)nn2)cc1 | 1 | 12 | -21 | x | x | x | x
N#C[C@@H]1[C@H](c2ccc(C3=CCCCC3)cc2)[C@H](CO)N1C(=O)c1cccc(F)c1 | -18 | 10 | u | 107* | 80 | 12 | 24*
C[C@@H]1CN([C@@H](C)CO)S(=O)(=O)c2ccc(C#CC3CCCC3)cc2O[C@@H]1CN(C)C(=O)Cc1ccncc1 | -1 | -32 | 122* | 97* | 79 | 13 | 62*
O=C(Nc1ccccc1)N1C[C@@H]2N[C@H](C1)C2c1ccc(-c2cccnc2)cc1 (stereo not given in full) | -5 | -9 | x | x | x | x | x
C[C@@H]1CCCCO[C@@H](CN(C)Cc2ccc(Cl)c(Cl)c2)[C@H](C)CN([C@@H](C)CO)C(=O)c2cc(N(C)C)ccc2O1 | 15 | -34 | x | x | x | x | x
O=C(Nc1ccc(F)cc1)Nc1ccc2c(c1)[C@H]1C[C@@H](CC(=O)N3CCCCC3)O[C@@H](CO)[C@H]1O2 | 2 | -67 | 111* | 18 | -5 | -7 | -1
C[C@H]1CN([C@@H](C)CO)C(=O)c2cc(C3=CCCC3)cnc2O[C@@H]1CN(C)C(=O)NC1CCCC1 | 14 | 6 | 46 | x | x | x | x
COCC#Cc1ccc2c(c1)O[C@@H](CN(C)S(=O)(=O)c1ccc(OC)cc1)[C@H](C)CN([C@H](C)CO)S2(=O)=O | 7 | -42 | x | x | x | x | x
CC(C)C(=O)Nc1ccc2c(c1)C(=O)N(C)[C@@H]1CC[C@H](CC(=O)NCc3ccccc3F)O[C@H]1CO2 | -3 | 4 | 5 | x | x | x | x
C[C@@H]1CN([C@@H](C)CO)C(=O)c2cc(NC(=O)CCCN(C)C)ccc2O[C@@H](C)CCCCO[C@@H]1CN(C)S(=O)(=O)c1ccccc1 | 2 | 17 | -36 | x | x | x | x
N#Cc1cccc(-c2ccc([C@H]3[C@H](CO)N4CCCCN(C(=O)Nc5ccccc5)C[C@@H]34)cc2)c1 | 31 | -9 | 99* | 110* | 64 | 46* | 106*
O=C(NCC1CC1)[C@@H]1[C@@H](CO)[C@@H]2Cn3c(cccc3=O)[C@@H]2N1C(=O)Nc1ccccc1 | -1 | x | -2 | x | x | x | x
COc1ccc(S(=O)(=O)N(C)C[C@@H]2Oc3ccc(NC(=O)Nc4cccc5ccccc45)cc3C(=O)N([C@@H](C)CO)C[C@@H]2C)cc1 | -7 | -16 | x | x | x | x | x
O=C(Nc1ccccc1)N1CCCCN2[C@H](CO)[C@H](c3ccc(-c4ccccc4F)cc3)[C@@H]2C1 | -1 | 15 | 101* | 111* | 60 | -20 | 17
CN1c2ccc(C#Cc3cccnc3)cc2[C@@H]2[C@@H](CCN2C(=O)C2CC2)[C@H]1CO | -5 | -65 | 99* | 96* | 17 | 8 | 25*
C[C@H](CO)N1C[C@H](C)[C@@H](CN(C)C(=O)Nc2ccc3c(c2)OCO3)Oc2ccc(NC(=O)Cn3cnnn3)cc2CC1=O | -6 | 25 | 8 | x | x | x | x
